B2AR ag = activates human beta-2 adrenergic receptor causing internalization | P07550 | AID 504454 | Am2.2-beta2AR cells, FAP receptor internalization, flow cytometry | response, % (no concentration beside the values) | hit rate 0.43% among 340,000;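 active = response above a set limit, near 3 SD of response in nonfluorescent compounds, cut at about 42% in these data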
NadD inh = NadD (S. aureus) enzyme inhibition. purified NadD enzyme, colorimetric absorbance read-out. inhibition, % at 20 µM. hit rate 0.78% among 360,000. AID 602399; in the data active = inhibition above about 26%
PP1 counter = counter-screen for PP5 inhibitors: inhibitors of human PP1-alpha; inhibition, % at 6.7 µM; hit rate 0.9% among 320,000; purified PP1alpha, OMFP fluorescence; P62136; AID 2235;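 active = inhibition above the mean inhibition of all tested compounds plus 3 SD, computed separately for each screening campaign, cut at about 15% in these data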
Target sequence (P62136 whole entry, looked up): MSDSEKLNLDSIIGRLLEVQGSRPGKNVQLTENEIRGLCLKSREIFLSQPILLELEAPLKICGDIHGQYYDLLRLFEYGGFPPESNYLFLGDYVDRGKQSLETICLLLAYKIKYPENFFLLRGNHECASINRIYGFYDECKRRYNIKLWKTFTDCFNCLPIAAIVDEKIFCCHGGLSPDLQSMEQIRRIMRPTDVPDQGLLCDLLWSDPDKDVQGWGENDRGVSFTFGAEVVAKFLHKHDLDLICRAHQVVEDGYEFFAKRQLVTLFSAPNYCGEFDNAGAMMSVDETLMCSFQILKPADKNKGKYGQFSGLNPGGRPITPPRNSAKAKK
Granule exo inh = blocks lytic granule exocytosis; TALL-104 LAMP-1 surface exposure, flow cytometry; cells stimulated with thapsigargin and PMA; inhibition, % at 10 µM; hit rate 0.66% among 360,000;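 active = inhibition above about 55%, limit read from the data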
GRK2 inh = human GRK2 inhibition via aptamer displacement | P25098 | inhibition of aptamer binding, % at 10 µM | hit rate 0.59% among 330,000 | bead flow cytometry, FAM-aptamer displacement from GRK2;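 active = inhibition of aptamer binding above 40%, roughly 3 SD of noise, on plates passing a quality check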;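 note: median bead fluorescence of bound FAM aptamer so fluorescent compounds give negative values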
Beta2AR ag CP1 = human beta-2 adrenergic receptor agonism, cherry pick; percent response (surface receptor), % at 10 µM; shares compounds with B2AR ag; hit rate 25% among 1,100; AID 540358; Am2.2-beta2AR cells, FAP surface receptor, flow cytometry; stronger effect = lower value;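 active = surface receptor percent response at or below 58%, roughly 3 SD from nonfluorescent compounds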
FAP fluor counter = fluorescence artifact in beta-2AR agonist FAP counterscreen; calls only at 10 µM; 1,100 tested, under 10 active; Am2.2 cells, FAP fluorogen flow cytometry; stronger effect = lower value; shares compounds with B2AR ag;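 active = percent response below a set limit in fluorescence channel 1 and below 50% in channel 8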
Numbers stand for hits; 0 = inactive; ? = inconclusive; - = not tested or not shown. Compounds with a hit are over-represented: about 2.9% of the library has one in this group of screens.

SMILES | B2AR ag | NadD inh | PP1 counter | Granule exo inh | GRK2 inh | Beta2AR ag CP1 | FAP fluor counter
O=C(Nc1ccc(F)cc1)C(c1ccnc2ccccc12)N1CCN(CC(=O)N2CCCC2)CC1 (centres undefined) | - | - | - | 0 | - | - | -
Cc1ccc(C(=O)c2ccccc2C(=O)OCC(=O)N2CCCC2)cc1 | 0 | 0 | - | 0 | 0 | 0 | 0
Cc1cccc(NC(=O)c2cc(-c3cccnc3)nc3c(C)cccc23)n1 | 75 | 0 | 0 | 0 | 0 | 0 | 0
O=S(=O)(Nc1cccc2ncccc12)c1cccs1 | 44 | 0 | 0 | 0 | 0 | 0 | 0
Cc1ccc(OCC(=O)Nc2ccc(-c3nc4ncccc4o3)cc2)c(C)c1 | 116 | 0 | 0 | 0 | 0 | 16 | 0
COc1ccc(OC)c(C(=O)NC(CC(N)=O)c2ccc(N3CCN(c4ccccn4)CC3)c([N+](=O)[O-])c2)c1 (centres undefined) | 0 | 0 | 0 | 0 | 0 | 0 | 0
Cc1sc2nc(CN3CCOCC3)nc(NS(=O)(=O)c3cc(Cl)ccc3Cl)c2c1C | 0 | 0 | 0 | 0 | 0 | - | -
N=c1oc2cc(O)ccc2cc1C(=O)Nc1ccccn1 | - | - | 0 | - | 0 | - | -
COC(=O)c1ccc2c(=O)[nH]c(CSc3nc(-c4ccc(F)cc4)cs3)nc2c1 | 64 | 0 | 0 | 0 | 0 | 0 | 0
CCCCCNC(=O)C(c1ccnc2ccccc12)n1c(=O)c(-c2cc3ccccc3[nH]2)nc2ccccc21 (centres undefined) | - | - | - | 0 | - | - | -
CN(C(=O)COC(=O)CCc1c[nH]c2ccccc12)c1ccccc1 | 0 | 0 | 0 | 0 | 0 | - | -
Nn1c(SCc2cn3ccccc3n2)nnc1-c1ccncc1 | 45 | 0 | 0 | 0 | 0 | 0 | 0
O=C(c1ccc(-c2ccc([N+](=O)[O-])cc2)o1)N1CCCCCCC1 | 52 | 0 | 0 | 0 | 0 | 0 | 0
CCOC(=O)c1cc(-c2cccc([N+](=O)[O-])c2)n[nH]1 | 0 | 0 | 0 | 0 | 0 | - | -
CC(CCc1ccc(O)cc1)NCCc1ccc(O)c(O)c1 (centres undefined) | 0 | 0 | 0 | 0 | 0 | 0 | 0
CCCCC(=O)Nc1ccc(C(=O)N2CCCC(C(=O)OCC)C2)cc1 (centres undefined) | 61 | 0 | 0 | 0 | 0 | 41 | 0
Cc1cc(C)cc(C(=O)NC(CC(N)=O)c2ccc(N3CCN(c4ccccn4)CC3)c([N+](=O)[O-])c2)c1 (centres undefined) | 68 | 0 | 0 | 0 | 0 | 18 | 0
COc1ccc(C[C@H]2CN3C(=NC[C@@H]3Cc3ccc(O)cc3)N2CCNC(=O)c2ccc(C)c(Br)c2)cc1 | 47 | 0 | 0 | 0 | - | 0 | 0
Cc1ccc(S(=O)(=O)c2ccc([N+](=O)[O-])cn2)cc1 | 65 | 0 | 0 | 0 | 0 | 0 | 0
CC(=O)Nc1ccc(C(=O)CN2C(=O)CSC2=O)cc1 | 0 | 0 | 0 | 0 | 0 | - | -
O=C(COC(=O)CSc1ccc(Cl)cc1)NCCc1ccccc1 | 0 | 0 | - | 0 | - | - | -
CNC(=S)N/N=C1\C(=O)c2cccc3cccc1c23 | 0 | 0 | 0 | 0 | 0 | 0 | 0
CC(NCCC(Cc1ccccc1)c1ccco1)c1ccccc1 (centres undefined) | 0 | 0 | 0 | 0 | 0 | - | -
O=C(N[C@@H](Cc1ccccc1)C(=O)OCc1ccccc1)c1nc[nH]c1C(=O)NCc1ccccc1 | 63 | 0 | 0 | 0 | 0 | 0 | 0
CC(=O)Nc1ccc(NC(=O)CCS(=O)(=O)c2ccc3c(c2)oc(=O)n3C)cc1 | 0 | 0 | 0 | 0 | 0 | - | -
SMILES | B2AR ag | NadD inh | PP1 counter | Granule exo inh | GRK2 inh | Beta2AR ag CP1 | FAP fluor counter
Cc1ccc(S(=O)(=O)NCCC(=O)N2CCOCC2)cc1C | 0 | 0 | 0 | 0 | 0 | - | -
O=C(CNC(=O)C1COc2ccccc2O1)Nc1ccc(F)c(F)c1 (centres undefined) | 0 | 0 | - | 0 | 0 | - | -
CC(C)Cc1nc2oc3c(Cl)ncnc3c2c2c1CCC2 | 110 | 0 | 0 | 0 | 0 | 20 | 0
COc1ccc(C(=O)NCC(c2ccco2)N2CCc3ccccc32)cc1 (centres undefined) | 54 | 0 | 0 | 0 | 0 | 0 | 0
Cc1c(C(=O)N2CCc3ccccc3C2)oc2ccc(S(=O)(=O)N3CCCCCC3)cc12 | 48 | 0 | 0 | 0 | 0 | 0 | 0
NC(=O)c1ccc(N=Nc2c(-c3ccccc3)[nH]n(-c3ccccc3)c2=O)cc1 | - | - | 0 | - | 0 | - | -
O=S(=O)(NCC(c1ccc2c(c1)OCO2)N1CCOCC1)c1ccccc1 (centres undefined) | 0 | 0 | 0 | 0 | 0 | - | -
CC1Cc2ccccc2N1CC(=O)c1c(N)n(Cc2ccccc2)c(=O)n(C)c1=O (centres undefined) | 0 | 0 | 0 | 0 | 0 | - | -
Cc1ccc(S(=O)(=O)N2CCN(C(=O)COC(=O)c3nc(Cl)ccc3Cl)CC2)c(C)c1 | 0 | 0 | - | 0 | - | - | -
CCOc1ncccc1C(=O)Nc1ccc(-c2ccc3nnc(C)n3n2)cc1 | 44 | 0 | 0 | 0 | 0 | 0 | 0
Clc1cccc2c1Sc1ccccc1CC2N1CCNCC1 (centres undefined) | 0 | 0 | 0 | ? | 0 | - | -
CCCCn1c(N)c(N(CCOC)C(=O)c2c(CC)noc2C)c(=O)[nH]c1=O | 0 | 0 | 0 | 0 | 0 | - | -
CC1C[C@@]2(NC(=O)NC2=O)C(C)CN1C (some centres undefined) | 46 | 0 | 0 | 0 | 0 | 0 | 0
O=C(NCc1ccccc1)Nc1cccn(Cc2ccc(F)cc2)c1=O | 0 | 0 | 0 | 0 | 0 | - | -
CCCN=C(C)c1c(-c2ccccc2)[nH]n(-c2nc3ccccc3s2)c1=O | 0 | 0 | 0 | 0 | 0 | - | -
OCCOCCN1CCN(C2=Nc3ccccc3Sc3ccccc32)CC1 | 0 | 0 | 0 | 0 | 0 | - | -
OC(CNCc1cccc(Br)c1)c1ccccc1 (centres undefined) | 0 | 0 | 0 | 0 | 0 | 0 | 0
CC(=O)Nc1nc(C)c(-c2csc(Nc3cccc([N+](=O)[O-])c3)n2)s1 | 0 | 0 | 0 | 0 | 0 | - | -
CCCn1c(SCC(=O)Nc2cc(C(=O)O)ccc2C)nc2sc3c(c2c1=O)CCC3 | 0 | 0 | 0 | 0 | 0 | - | -
COc1ccc(/C=C/C(=O)NCCCN2CCOCC2)cc1 | 0 | 0 | - | 0 | 0 | - | -
CCOc1cc(N2CCOCC2)c(OCC)cc1NC(=O)c1cnccn1 | - | 0 | - | 0 | 0 | - | -
CCCNc1nc(-c2ccccc2)c(C(=O)OCC)cc1C#N | 50 | 0 | 0 | 0 | 0 | 0 | 0
COc1cc(CNCCCN2CCOCC2)cc(Cl)c1OCC(=O)NC(C)(C)C | 0 | 0 | 0 | 0 | 0 | - | -
CCOc1cc(CNc2ccc3c(c2)OCCO3)cc(Br)c1OC | 46 | 0 | 0 | 0 | 0 | 0 | 0
Cc1ccc(NC(=S)Nc2cccc3cnccc23)cc1 | 0 | 0 | 0 | 0 | 0 | - | -
Cc1ccc(S(=O)(=O)N2CCCC2C(=O)NCCc2nc3ccccc3[nH]2)cc1 (centres undefined) | 50 | 0 | 0 | 0 | 0 | 0 | 0
